eIF4H FP inh: inhibitors of RNA binding by human eIF4H; Q15056; eIF4H fluorescence polarization binding assay; inhibition, % at 35 µM; actives 0.94% (n = 290,000);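 further: calls also rest on retests at 20 µM and on dose response follow-up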
PERK inh: human PERK inhibition, primary cell-based screen; CHO PERK-DD fusion, SEAP luminescence translation reporter; inhibition, % at 5.6 µM; actives 0.17% (n = 220,000);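 active means inhibition above the mean inhibition of all tested compounds plus 3 SD, set separately per screening campaign, cut at about 2.9% in these data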;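 further: PERK kinase domain activated by AP20187 dimerizer at 100 nM; 0% = DMSO with dimerizer and 100% = rapamycin at 8.4 µM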
M18AAP inhibitor: PfM18AAP enzyme inhibition; recombinant PfM18AAP, H-Glu-NHMec fluorogenic cleavage; inhibition, % at 7.35 µM; actives 1.2% (n = 290,000);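 active means inhibition above the campaign mean inhibition over all tested compounds plus 3 SD, cut at about 28% in these data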;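 further: 0% = plate median of test compound wells and 100% = 2 mM ZnCl2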
eIF4E-4G inh: inhibitors of eIF4E and eIF4G interaction in translation initiation | TR-FRET eIF4E-eIF4GI(517-606) binding, 2 h | inhibition, % at 21.7 µM | actives 0.37% (n = 220,000);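 active means inhibition above about 30%, limit read from the data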;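 further: 0% = full FRET control wells and 100% = background wells lacking eIF4GI fragment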
MLLE-PAM2 inh: inhibitors of microRNA-mediated deadenylation, human PABP1 MLLE binding. P11940. GST-MLLE / FITC-PAM2 fluorescence polarization. inhibition, % at 20 µM. actives 0.36% (n = 360,000). AID 588489; in the data active means inhibition above about 35%, passing the limit was not always enough;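 further: plate controls were DMSO wells with GST-MLLE for no effect and wells lacking GST-MLLE protein for full effect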
Target sequence (P11940 whole entry, looked up): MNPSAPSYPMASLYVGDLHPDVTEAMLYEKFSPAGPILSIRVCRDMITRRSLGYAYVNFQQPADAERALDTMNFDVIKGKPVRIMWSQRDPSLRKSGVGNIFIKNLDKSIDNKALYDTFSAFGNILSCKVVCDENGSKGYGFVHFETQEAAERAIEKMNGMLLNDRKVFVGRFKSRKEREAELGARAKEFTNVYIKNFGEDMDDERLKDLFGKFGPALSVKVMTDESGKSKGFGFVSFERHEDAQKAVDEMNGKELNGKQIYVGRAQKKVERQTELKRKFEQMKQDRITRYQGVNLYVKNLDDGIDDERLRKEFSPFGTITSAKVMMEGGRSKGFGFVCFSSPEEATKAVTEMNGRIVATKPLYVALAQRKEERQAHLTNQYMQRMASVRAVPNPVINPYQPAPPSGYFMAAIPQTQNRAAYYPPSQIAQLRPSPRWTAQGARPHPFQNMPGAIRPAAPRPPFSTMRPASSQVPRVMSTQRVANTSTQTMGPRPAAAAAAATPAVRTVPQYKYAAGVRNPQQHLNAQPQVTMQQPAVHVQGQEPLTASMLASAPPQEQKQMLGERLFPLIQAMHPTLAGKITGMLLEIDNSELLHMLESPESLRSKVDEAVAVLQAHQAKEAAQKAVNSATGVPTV
PABP polyA inh: blocks human PABP binding to poly(A) RNA. P11940. fluorescence polarization. inhibition, % at 35 µM. actives 1% (n = 290,000);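 further: calls also rest on retests at 20 µM and on dose response follow-up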
* = called active by the depositor; i = inactive; ? = inconclusive; / = no result shown; + = active, no number. Rows were chosen to be rich in hits. Some 2.4% of all compounds tested hit in one or more screens of this group. Unless noted, how the calls were made is not given here.

SMILES | eIF4H FP inh | PERK inh | M18AAP inhibitor | eIF4E-4G inh | MLLE-PAM2 inh | PABP polyA inh
c1ccc(-c2nnc(-c3ccco3)o2)cc1 | -6.0 | 1.2 | 8.6 | -2.8 | 6.9 | -0.4
COc1ccc(C(=O)NNC(=O)CCn2nnc(-c3ccc(Cl)cc3)n2)cc1OC | -6.6 | 0.2 | 4.9 | -4.6 | 11.1 | -10.2
Cc1ccc(C)c(N(CC(=O)N/N=C/c2ccc(-c3ccc([N+](=O)[O-])cc3)o2)S(=O)(=O)c2ccccc2)c1 | ? | 0.4 | 3.9 | -1.1 | -36.0 | 27.3
N#CC1=C2SCN(c3ccccc3)CN2C(=O)CC1c1cccs1 (stereo unspecified) | 23.0* | 0.3 | 37.4* | -5.2 | -40.9 | 75.6*
N=c1c(C(=O)NCc2ccco2)cc2c(=O)n3ccccc3nc2n1Cc1ccccc1 | 76.7* | -0.9 | 21.6 | -0.8 | -18.7 | 69.0*
C#CCOCCOCCOCCNc1nc(N2CCN(C(=O)Cn3cc(CCCN=C(N)N)nn3)CC2)nc(N2CCN(C(=O)[C@H](CCCCN)n3cc(CCCC)nn3)CC2)n1 | / | / | / | / | 5.5 | /
COC(=O)CNC(=O)CN1c2cccc3cccc(c23)S1(=O)=O | ? | -1.2 | 0.6 | 1.6 | -6.7 | 57.6*
COC(CN(C)S(=O)(=O)c1cc2c3c(c1)CCC(=O)N3CCC2)OC | -4.0 | / | -13.8 | / | 10.5 | 5.7
N#Cc1c(-c2ccccc2Cl)noc1/C=C/Nc1ccc(C(=O)O)cc1 | 51.8* | 0.9 | 2.5 | -1.4 | -10.8 | +
CCOc1ncccc1C(=O)NNC(=O)c1ccccc1-n1cccc1 | -7.7 | / | -0.4 | / | -9.4 | 4.3
CC(C)C(=O)N1CCCC1(C)C(=O)Nc1ccc2c(c1)OCO2 (stereo unspecified) | / | / | / | / | 5.4 | /
CCOc1ccc(N2CSC3=C(C#N)C(c4ccco4)CC(=O)N3C2)cc1 (stereo unspecified) | 92.4* | 0.0 | 32.7* | 21.7 | -5.1 | 86.8*
COc1cc(NC(=O)c2cnc(N)s2)cc(C(=O)Nc2cccc(C(F)(F)F)c2)c1 | -13.2 | / | / | 31.3* | -8.4 | 3.2
COC(=O)c1ccc(NC(=S)NC(=O)C2CCC2)cc1 | -0.5 | / | -0.2 | / | 26.4 | -5.6
NS(=O)(=O)c1cccc(NC(=O)CSc2ccccn2)c1 | -3.4 | 0.3 | -11.9 | 5.3 | -1.5 | 75.7*
O=C(/C(=C\c1ccccc1)c1nc2ccccc2[nH]1)c1ccc(Cl)cc1 | 4.1 | -0.2 | -5.7 | -4.3 | 11.3 | 0.6
COC(=O)c1cc2n3ccccc3c(C)c(-c3ccccc3)c-2c1C(=O)OC | 129.9* | -0.7 | 8.9 | 5.5 | 47.1* | 123.7*
CCC(C)Cn1c(C(C)C)nc2ccccc21 (stereo unspecified) | -3.7 | 0.5 | -4.5 | -2.2 | 6.3 | -5.9
O=[N+]([O-])c1ccccc1N/N=C\c1ccccc1Cl | 4.1 | -0.8 | -6.3 | -13.2 | 4.8 | 8.0
CC(=O)Nc1ccc(SC[C@H](C)CN2CC[C@H](C(C)(C)C)CCC2=O)cc1 | / | / | / | / | 46.1* | /
O=S(=O)(c1cccs1)N1CCN(c2ccccc2)CC1 | -5.1 | / | -3.1 | / | 8.2 | 1.0
c1cc(-c2ccsc2)n2ccnc2c1 | / | / | / | / | 7.1 | /
CCCC1OC23CCCCC2C(C#N)(C(=N)O3)C1(C#N)C#N (stereo unspecified) | ? | 1.2 | 5.7 | -0.5 | 57.9* | ?
Cc1ccc(S(=O)(=O)N2C[C@H]3C(=O)C[C@@H](c4ccc(Cl)cc4)N(S(=O)(=O)c4ccc(C)cc4)[C@H]3C[C@H]2c2ccc(Cl)cc2)cc1 | / | / | / | / | 20.7 | /
COc1ccc(-c2cnnc(N/N=C/c3ccc(-c4ccc([N+](=O)[O-])cc4)o3)n2)cc1 | 1.3 | -0.1 | 2.4 | 30.7* | -76.3 | -5.5
SMILES | eIF4H FP inh | PERK inh | M18AAP inhibitor | eIF4E-4G inh | MLLE-PAM2 inh | PABP polyA inh
CCCCn1c(N)c(N(CCOC)C(=O)c2cc3c(s2)CCC3)c(=O)[nH]c1=O | / | / | / | / | -20.6 | /
CCOC(=S)N/C(=N\S(C)(=O)=O)c1ccccc1 | -8.1 | -0.2 | -1.2 | 1.5 | 38.6* | -5.8
C=CCCCCCCCCc1nc(SCC(=O)O)n[nH]1 | -1.5 | 3.0* | 4.3 | 2.8 | -12.7 | -10.9
CC(C)c1nnc(NC(=O)C2CCCO2)s1 (stereo unspecified) | 10.6 | 1.3 | 6.1 | -0.1 | 31.2 | 6.6
O=c1c2c3c(sc2nc(NCCOCCO)n1Cc1ccco1)CCCCC3 | 100.3* | -0.3 | 1.0 | 3.8 | 12.3 | 88.7*
COC(=O)c1ccc(NC(=S)NC2CCCCC2C)cc1 (stereo unspecified) | + | 0.5 | -2.6 | 3.8 | 14.1 | 117.3*
NC(=O)Cn1c(=O)n(Cc2ccco2)c(=O)c2c3c(sc21)CCCCC3 | 97.8* | 0.8 | -16.7 | 6.8 | 12.0 | 49.5*
CCOC(=O)c1ccccc1NC(=O)N1CCn2c(C)ccc2C1CC (stereo unspecified) | ? | -0.6 | -2.0 | 6.2 | 4.8 | 115.5*
COc1ccc(CNc2ccc(S(N)(=O)=O)cc2)cc1 | 0.8 | 1.1 | 2.7 | 2.9 | 56.9* | 3.1
COc1ccc(C(=O)CCc2ccccc2)cc1 | -2.4 | / | -2.4 | / | -2.9 | -0.5
COC(=O)Nc1ccc(S(=O)(=O)N2CCN(C)CC2)cc1 | 14.2 | 1.5 | -2.0 | 18.3 | 3.1 | -0.2
O=C(O)CC/C(=C\c1cccc(NC(=O)c2ccccc2Cl)c1)c1nc2ccccc2s1 | 57.9* | 1.0 | 1.2 | 6.7 | -4.5 | 10.8*
O=C(NC(c1ccc(-c2ccccc2)cc1)c1cnccn1)C1CCN(CCCOc2ccccc2)CC1 (stereo unspecified) | / | / | / | / | 1.1 | /
CC(=O)Nc1ccc(-c2ccccc2)s1 | 69.2 | 0.8 | -8.9 | 3.7 | -139.1 | 45.6*
CCN(CC)CCSC(=O)C(c1ccccc1)c1ccccc1 | / | / | / | / | 46.7* | /
COc1ccc2c(COC(=O)CC3Sc4ccccc4NC3=O)cc(=O)oc2c1 (stereo unspecified) | 29.0 | -0.2 | -0.3 | 12.1 | -29.5 | -3.4
CN1CCN(c2ccccc2NC(=S)NC(=O)c2cc3ccccc3o2)CC1 | -4.7 | / | 1.4 | / | 32.2 | 7.6
O=C(O)C1Nc2c(Cl)cc(Cl)cc2C2C=CCC12 (stereo unspecified) | 84.3* | / | 10.7 | / | -20.0 | 78.4*
c1ccc2c(c1)nc1n2C2(N3CCOCC3)CCCC2C1N1CCOCC1 (stereo unspecified) | 56.8* | / | / | / | 8.6 | 45.7*
Cc1ccc(CNS(=O)(=O)c2ccc([N+](=O)[O-])cc2)cc1 | 5.9 | / | -2.1 | / | 0.8 | 2.7
CCOc1ccccc1-c1c2cc(O)c(=O)cc-2oc2cc(O)c(O)cc12 | ? | 0.9 | 29.6* | 12.9 | i | -0.3
Cc1ccc(NC(=S)N=Nc2c(O)[nH]c3ccccc23)cc1 | 8.5 | -1.1 | 6.6 | -5.0 | 25.7 | 10.9
CCOc1ccc(C2C(C#N)=C(N)N(c3sc4c(c3C#N)CCCC4)C3=C2C(=O)CCC3)cc1 (stereo unspecified) | ? | -1.0 | -0.7 | 3.5 | -23.9 | 29.7*
